Results from paper PMC12136788.
Changes are numbered by the printed parent chain. Over roughly 24,000 sequences, “enrichment r” has its median near 0.99; the highest 2% begin near 3.7. The full list was thinned out, with the highest values kept by preference.

T1: UNK ZnF1-3 (human, UniProt Q9C0B0 31-174)
T1 sequence: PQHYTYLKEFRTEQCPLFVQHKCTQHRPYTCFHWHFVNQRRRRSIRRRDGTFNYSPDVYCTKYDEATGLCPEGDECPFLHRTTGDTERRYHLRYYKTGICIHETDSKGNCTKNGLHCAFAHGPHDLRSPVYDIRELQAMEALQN

B1: chr14:62207507:62207508:+_ENSG00000100644_ENST00000337138|hu_mus|FALSE|FALSE (ssRNA)
RNA: GGGAGUUCUACAGUCCGACGAUCUGACAACUGAUCAAAGGAACGUAACUGGAAAUCAUCAUCCAUUGGGAUAUAGGGAGCCAGCAUCUCCAAAUCUAAAUCAGUGUCCUGAGUUGAAAAUGGAUUCUUUGCCUCUGUGUCUUCCAACAGAGGAUUGAGCAUCA
B2: chr9:95013113:95013114:-_ENSG00000196305_ENST00000443024|hu_hu|hu_hu_hu_mus_False|28_58 (ssRNA)
RNA: GGGAGUUCUACAGUCCGACGAUCCUCAGUCAGAAAGGGCGUGUAAGGGGCCAUCAGUCUGCACAGAGAAAGCAGGACACUAAACAAUGUCUCCAGAGCCAUGACACAAUCCUCCAUCCCACUCUCACCCUUUAACCUCCUCCUCAACAGAGGAUUGAGCAUCA
B3: chr9:14812383:14812384:-_ENSMUSG00000031934_ENSMUST00000164273|mus_mus|FALSE|FALSE (ssRNA)
RNA: GGGAGUUCUACAGUCCGACGAUCAUAGCUCAAGUAGAUACAUGCCAACAGUAUAACCACAAAUGUCACCAGCCGGCAGCUAAUGUAUUUCAUGAUUAAAUGACUAGAGUUCUUUUUUGUCUUCAAGUACUGCUCCACGAUUGGCAACAGAGGAUUGAGCAUCA
B4: chr5:128448638:128448639:+_ENSG00000066583_ENST00000173527|hu_mus|hu_hu_hu_mus_False|48_58 (ssRNA)
RNA: GGGAGUUCUACAGUCCGACGAUCGGCACUCGCCUUAAUUAGGUUCUGAAUUUCCUUGAACUUCGGGUGGUCUUUGUCAGCUACCAGCUGAAGCAGAACAGCCUCACUAGUGGUCACGAUGAUCCCAGUGCGGGCAAGACGCUCCAACAGAGGAUUGAGCAUCA
B5: chr10:121347744:121347745:-_ENSG00000151923_ENST00000436547|hu_mus|FALSE|FALSE (ssRNA)
RNA: GGGAGUUCUACAGUCCGACGAUCCGAUCUGACUGAAUAACUGAAGAAUAAGGACUUCUGUCACAUCUCUGGAGAGGUUACCUACGUAUAGAGUCCGGGGCUGUCCGUCGUCUUCCAUCAUGGUGGGUGCGACGGAGUGAUCCCCAACAGAGGAUUGAGCAUCA
B6: 89385701_89385821_685_3pUTR_ENSMUSG00000031652_ENSMUST00000034074|mouse|control|control (ssRNA)
RNA: GGGAGUUCUACAGUCCGACGAUCUCUGCGUGGGCUUCAACAAACUGUCUGAAUUCCCGUUUGAUUUCCGACUCUCUCUGAUUACUGGGGAGGUUCUCGUUGCUCUCAAAGAGCUUCACAAACUGCUGAAUGUGACUCCUGGCCCAACAGAGGAUUGAGCAUCA
B7: chr1:130171486:130171487:+_ENSMUSG00000026353_ENSMUST00000027592|perfect_dup|FALSE|FALSE (ssRNA)
RNA: GGGAGUUCUACAGUCCGACGAUCUGUGGAUGUGGCUCUUGCUGAAGUCUGUGCAGGAGGAGGAUUGCUAAAUAAAAAAUUGCUAAUUAAUCUCCAUAUGGCCAGGAAUGGAUAAAGCACCGUCCCCAGUAAUGUCCAAAUGUCCAACAGAGGAUUGAGCAUCA
B8: chr1:130171486:130171487:+_ENSMUSG00000026353_ENSMUST00000027592|perfect_dup|FALSE|FALSE (ssRNA)
RNA: GGGAGUUCUACAGUCCGACGAUCUGACGAUGUUACUCUCACUGAAGUCUGUGUGGGAGGCGGAUUACUAAACAAGAAAUUGCUAAUUAAUCUCCAGAUGGCAAGGAAUGGAUAAAGCACUGUUCCCAACAAGGUCCAAAUGUCCAACAGAGGAUUGAGCAUCA
B9: chr1:130171486:130171487:+_ENSMUSG00000026353_ENSMUST00000027592|perfect_dup|motif|central (ssRNA)
RNA: B7 RNA with U83G, A84G
B10: chr12:16048344:16048345:+_ENSG00000023734_ENST00000419869|hu_hu|hu_hu_hu_mus_True|8_8 (ssRNA)
RNA: GGGAGUUCUACAGUCCGACGAUCAGAUCGUCCAUAAGUAAUAACCAAAAUCUCUCCUUCAGGAAUAUACUCCAUGCUGCUAACAGACAUAUUAAAAUUCAGAGAUUUCACUUCUGUCAUUGUGGCAUGAUCCCAAAGCCGAACCAACAGAGGAUUGAGCAUCA
B11: chr1:130171486:130171487:+_ENSMUSG00000026353_ENSMUST00000027592|perfect_dup|motif|central (ssRNA)
RNA: B8 RNA with U83G, A84G
B12: chr19:16212804:16212805:+_ENSG00000167460_ENST00000300933|hu_mus|hu_hu_hu_mus_False|8_88 (ssRNA)
RNA: GGGAGUUCUACAGUCCGACGAUCAACAAUUCUGGAGUGAAGGAAAGCAUCAAGGAUGAACAGCAUUAAAGCUCAGUCAGAAGGCACAUGGGCAACAAUGAUCACCCCAGCAUUCUCGCUUGGAAUGUGCUUGAGAAAUCUGUUCAACAGAGGAUUGAGCAUCA
B13: chrX:102931482:102931483:-_ENSG00000123562_ENST00000441076|hu_hu|FALSE|FALSE (ssRNA)
RNA: GGGAGUUCUACAGUCCGACGAUCAAUUGCAUCUACAUUUUUCUUGGCAGGGAGUUGAAACAGCUGCUUCUGCCUGGUAACUAAGUCCCAGUCCUCAACAAGCCAUGGUUUUAAUUCUUCAGGAAUCUUCACUUUAACCUCCAUCAACAGAGGAUUGAGCAUCA
B14: chr4:131761308:131761309:-_ENSMUSG00000040025_ENSMUST00000102570|mus_mus|motif|central (ssRNA)
RNA: GGGAGUUCUACAGUCCGACGAUCGCUGACUGUCCAUCAAUCAUGGCUCCACCUAAGGAGCUGGGUGCAUAAGCGUAAUUGCGGCGGUAUCCAGAGCUUUGAGUAGACUGUCCCUGAGAACUGUUAUUUCCCCAUGCUGAGAAGCAACAGAGGAUUGAGCAUCA

Molecular target: T1, UNK ZnF1-3
Experiment: nsRBNS (natural sequence RNA bind-n-seq); RBNS binding buffer (assumed for nsRBNS): 25 mM Tris pH 7.5, 150 mM KCl, 3 mM MgCl2, 0.01% Triton X-100, 500 ug/ml BSA, 20 U/ml SUPERase-In, 4 C; UNK is unkempt and MSI1 is Musashi-1; names of the RNAs are library labels; protein concentration not given here; high values mean tight binding

Binder	binding signal
B1	1.17 enrichment R
B2	1.38 enrichment R
B3	0.953 enrichment R
B4	0.822 enrichment R
B5	0.644 enrichment R
B6	0.876 enrichment R
B7	4.56 enrichment R
B8	4.56 enrichment R
B9	3.3 enrichment R
B10	1.38 enrichment R
B11	3.3 enrichment R
B12	1.57 enrichment R
B13	1.04 enrichment R
B14	1.17 enrichment R
